# Results published in ChEMBL document CHEMBL3988442, “University of Dundee, Small-Polar-MMV Screening Library” (2021).
# Biological target: AMP-activated protein kinase, AMPK (Homo sapiens) (UniProt P54646+O43741+P54619+Q9UGJ0+Q9Y478+Q13131+Q9UGI9)
# Test: AMP-dependent Kinase enzyme assay. An in vitro enzyme assay that detects ADP turnover that is directly proportional to AMPK activity. This uses naive AMPK that is activated during the assay with MK-8722
# Type: functional
# Set-up: scale not given: direction of the effect not stated beside the values
# Conditions: 30 µM
row,SMILES,Percent Effect
1,O=C(Nc1ccccc1OCCc1ccccn1)N1CCOCC(O)C1 (centres undefined),2.87%
2,CC(C)Cc1noc(CN(C)C2CCS(=O)(=O)C2)n1 (centres undefined),-4.29%
3,CNC(=O)c1noc(CN2CC[C@](C)(O)[C@H](C)C2)n1,-4.9%
4,O=C(C1CCCO1)N1CCC(n2cc(-c3ccc(F)cc3)nn2)CC1 (centres undefined),3.48%
5,O=C(CCn1cncn1)N1CCCC(CO)(CCCc2ccccc2)C1 (centres undefined),0.934%
6,Cc1cnn(CCNCC(=O)N2CCN(c3ccccn3)CC2)c1,-14.7%
7,CCS(=O)(=O)N1Cc2ccccc2CC1C(=O)OCc1c(C)noc1C (centres undefined),-0.838%
8,CSCCC(NC(=O)C1CC1)C(=O)N(C)Cc1ccsc1 (centres undefined),-0.745%
9,CCCC(=O)NC1CCCN(c2nc3ccccc3cc2CO)C1 (centres undefined),6.66%
10,Cc1nn(C)c(C)c1S(=O)(=O)NCC1(C(N)=O)CCOCC1,0.589%
11,CN(C)CC(O)Cn1cc(NCc2ccc(Br)cc2)cn1 (centres undefined),-39.9%
12,Cc1nnc(SCCCNc2cc(C3CC3)ncn2)s1,15.2%
13,CC(C)(CNC(=O)c1ccc(Cl)o1)NC(=O)OC(C)(C)C,-2.97%
14,CN1CCN(CCOc2ccc(NC(=O)c3cnc[nH]3)cc2)CC1,0.519%
15,Cc1nnc(N2CCc3cnc(C(C)C)nc3C2)c(C#N)c1C,-15.2%
16,c1ncc(-c2cn(CCSc3cnn[nH]3)nn2)cn1,-3.28%
17,Nc1ccnc(N2CCC(c3nccn3CC3CC3)CC2)n1,-3.62%
18,CCn1cnnc1CNS(=O)(=O)N1CCCC1c1ccco1 (centres undefined),-5.92%
19,COc1cc(CNC(=O)COC2CCCCC2)ccc1O,-0.805%
20,O=C(N1CC(c2cccnc2)C1)C1(c2ccc(F)cc2)CCOCC1,0.43%

row,SMILES,Percent Effect
1,CC(C)(NCCCOc1ccc(C#N)cc1)c1nccs1,3.77%
2,CC(=O)Nn1ccc2c(nnc3c(-c4ccccc4)cnn32)c1=O,12.7%
3,CC(C)(C)c1n[nH]cc1CNC1CCC(O)CC1 (centres undefined),-0.675%
4,O=C1OC2(CCN(CC3CCCO3)CC2)CN1CCc1ccccc1 (centres undefined),-11.7%
5,CN(Cc1nc(CS(C)(=O)=O)no1)c1ccccc1,0.0849%
6,COc1nsc2nc(C3CCCN3C(C)=O)ccc12 (centres undefined),7.38%
7,C[C@H](O)c1cnn(-c2ccccc2)c1,3.7%
8,Cc1ccccc1C(=O)NC[C@@H]1CCN(C(=O)c2cscn2)C[C@H]1O,1.22%
9,CN1C[C@H](c2ccccc2)[C@H]2CN(C(=O)Cc3cccc(O)c3)CC[C@H]21,15.8%
10,Cc1cnn(C2CN(CC(O)COc3ccc(C#N)cc3)C2)c1 (centres undefined),-78.4%
11,COc1ccc2c(c1)CCCN(CC(=O)NCC1CCCO1)C2 (centres undefined),-4.46%
12,CN1CCC(NC(=O)c2cc(Br)cc(Cl)c2O)C1=O (centres undefined),11.8%
13,CC(O)c1cnn(-c2ccccc2)c1 (centres undefined),12.6%
14,Cc1nc(O)cc(CN2C[C@H](NC(=O)C3CCC3)[C@@H](C3CC3)C2)n1,-2.67%
15,N#CC1(NC(=O)c2cc(Cl)ccc2OC(F)F)CCOCC1,-2.23%
16,CCCn1cc(NC(=O)Nc2ccc(F)c(C(=O)NC)c2)cn1,8.23%
17,CC(C)N(CC(=O)Nc1cccc(C(=O)N(C)C)c1)C1CC1,1.38%
18,CCS(=O)(=O)NCC(=O)NC1(C)CCc2ccccc2C1 (centres undefined),-3.96%
19,CNC(=O)NC(=O)CN1CCc2c(Br)ccc(F)c2C1,5.32%
